Shiga inhibitor: Shiga toxin inhibition; AID 2315; 9.2% of 290,000 active; inhibition, % at 38.7 µM; Vero cells, Shiga toxin protein synthesis inhibition reporter; in the data active means inhibition mostly above about 28%, no sharp cut-off; inactive means mostly below about 43%; further: 0% is about no effect
NS1 function inh: inhibitors of influenza NS1 protein function | Potency, µM (top dose mostly 46.1 µM), for the others: at the highest dose activity, positive = more growth | 0.4% of 270,000 active; further: potency means the concentration at half of the fitted maximal effect; actives are rising curves; nearly all actives have a fitted effect of over 50% in size
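In this qHTS, NS1 from influenza A is expressed in budding yeast, where it slows growth. Cells are switched from glucose to 2% galactose medium (pH 6.0, -URA), treated with compound, and growth recovery is read at OD600.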
SARS PLpro yeast: blocks SARS-CoV papain-like protease in a yeast assay. S. cerevisiae expressing SARS-CoV PLpro, growth rescue. Potency, µM (top dose mostly 32.9 µM), for inactives: top-dose activity, positive = growth rescue, actives largely listed as activators. 0.19% of 330,000 active. AID 485353; further: potency means the concentration at half of the fitted maximal effect; 0% is about no effect; nearly all actives have a fitted effect of over 55% in size
CHX counter: affects cycloheximide protein synthesis inhibition readout, counter-screen; AID 2314; max response, %; 12% of 300,000 active; cell reporter, cycloheximide protein synthesis inhibition counterscreen; in the data active means max response mostly above about 13%, no sharp cut-off; inactive means mostly below about 14%; further: read at 38.3 µM for the half of the compounds with a filed dose; 0% is about no effect
The depositor's hits bear a star; ? = inconclusive; · = no result given. In the library only some 12% were active in any assay of this set; here they are far more common. Unless noted, the call rests on the fitted dose curve.

SMILES	Shiga inhibitor	NS1 function inh	SARS PLpro yeast	CHX counter
CC1Cc2cc(/C(O)=C3/C(=O)C(=O)N(CCCN4CCOCC4)C3c3ccc(C(C)C)cc3)ccc2O1 (stereo not given)	-4	29%	-2%	8
CCOc1ccc(C(=O)Nc2ccc(N3CCCC3)cc2)cc1	33	9%	-9%	19*
CC(=O)Nc1ccc(NC(=O)c2c(C)nn(Cc3ccccc3)c2Cl)cc1	5	-2%	2%	-3
Cc1cc(C(F)(F)F)c2c(N)c(C(=O)Nc3cc(C)on3)sc2n1	117*	-13%	0%	55*
O=C(Nc1ccc2c(c1)OCCO2)C1CCN(C(=O)c2ccc(Cl)cc2)CC1	48*	-7%	-16%	30*
O=C(Oc1ccc(Cl)cc1)c1ccc(COC(=O)c2cnccn2)cc1	87*	-123%	-16%	40*
COc1cc(/C=N/Nc2ccc(Cl)c(C(=O)O)c2)ccc1OCC(=O)N1C(C)CCCC1C (stereo not given)	59*	·	12%	18
CC(=O)c1ccc(NC(=S)N2CCN(c3ccccn3)CC2)cc1	10	1%	5%	0
CC12CN3CCN(C1)CC(C)(C3)C2=NN	74*	1%	0%	21*
Cc1ccc(NC(=S)Nc2cccc3cnccc23)cc1	20	-3%	-3%	26*
Cc1ccc(NC(=O)Cn2nnc3ccccc32)cc1	68*	1%	0%	37*
O=C(NC(=S)Nc1cccc([N+](=O)[O-])c1)c1ccccc1	78*	-3%	-2%	36*
O=C(CSCc1ccc(Cl)cc1)Nc1cccc(C(=O)O)c1	52*	4%	-2%	27*
O=S(=O)(Nc1cc(Br)cc2cccnc12)c1cccc2ccccc12	-4	·	·	6
Cc1ccc(-c2nnc(CSc3nc4cc5c(cc4cc3C)OCO5)o2)cc1	-5	-5%	4%	-5
O=C(Nc1ccc(NC(=S)NC(=O)c2cccs2)cc1)c1ccccc1	-2	17%	0%	11
Cc1ccc2nc(N3CCN(C)CC3)[nH]c2c1	67*	5%	2%	48*
CCCNC(=O)c1cc(C)no1	49	9%	-5%	8
NS(=O)(=O)c1ccc(CCNc2ccc(C(F)(F)F)cn2)cc1	-5	11%	-2%	-4
Cc1ccc2nc(Nc3ccc4[nH]c(=O)[nH]c4c3)c(-n3nc(C)cc3C)nc2c1	19	-92%	7%	17
Cc1ccc2nc(Cc3ccc(N)cc3)[nH]c2c1	75*	-7%	-12%	20*
CCOc1ccc2nc(N3CCC(C(=O)Nc4ccc(Br)cc4F)CC3)sc2c1	173*	·	·	35*
O=[N+]([O-])c1ccc(N/N=C/c2ccc(OCc3cccc4ccccc34)cc2)nc1	33	·	-10%	18*
O=C(CSc1nnc(COc2ccc(F)cc2)o1)N1c2ccccc2CCc2ccccc21	-5	?	-7%	8
Fc1cc(F)cc(NC(=S)NN2CCOCC2)c1	-3	-2%	0%	1
SMILES	Shiga inhibitor	NS1 function inh	SARS PLpro yeast	CHX counter
COCCNC(=O)COc1coc(CN2CCN(Cc3ccccc3)CC2)cc1=O	1	-4%	?	0
CCOC(=O)CSc1nc2ccccc2c(=O)n1C1CCCC1	-13	-63%	-9%	-2
COc1cccc(-c2noc(-c3ccc(Cl)nc3)n2)c1	83*	-4%	0%	30*
COc1ccc(C2CN=NC2C(=O)c2ccccc2)cc1 (stereo not given)	26*	-1%	-1%	21*
Oc1oc(-c2ccccc2)nc1C=Nc1ccccc1	115*	-30%	-18%	46*
COc1ccc(/C=C/C(=O)C2(O)CCCCC2)cc1OC	-9	·	1%	10
Cc1ccc(Cn2ccc(-c3cnc(-c4ccccc4)s3)n2)cc1	69*	-5%	8%	30*
CNC(=O)c1[nH]cnc1C(=O)Nc1cccc(Cl)c1	·	·	-4%	·
COc1ccc(-n2nnnc2SCC(=O)Nc2ccccc2F)cc1	·	-8%	2%	-2
CN(C(=O)c1ccccn1)c1nnc(-c2cnccn2)s1	91	-1%	14%	40*
O=C(COc1ccc(CO)cc1Cl)Nc1ccc(F)cc1	58*	-42%	3%	48*
CC(=O)c1cccc(OCc2cc(C(=O)N3CC4C[C@@H]5CC3C[C@H](C4)C5)no2)c1	36	-16%	-4%	29*
CCc1cc2c(=O)n(-c3ccccc3)cnc2s1	105*	-16%	2%	53*
CCOc1ccc(N=C2Sc3nc4ccc(C)cc4cc3CN2CCOC)cc1	34	·	-1%	2
CCN(CC)CCCNC(=O)C1CCN(C(=O)c2oc3cc4sc(N(C)C)nc4cc3c2C)CC1	24	-10%	-1%	19*
O=C(CCSCc1cccc(F)c1)NCc1ccc(F)cc1	-11	-43%	-1%	-1
CC(OC(=O)CNC(=O)c1ccccc1F)C(=O)Nc1nc(-c2ccccc2)cs1 (stereo not given)	101*	-39%	-5%	66*
COc1cccc(C(=O)C2CCCN(C(=O)CCc3scnc3C)C2)c1 (stereo not given)	9	-1%	0%	22*
O=C(O)c1cnc(-c2ccccc2)nc1C(F)(F)F	-18	1%	0%	-2
S=C(NCCC1=CCCCC1)NCc1ccco1	47*	-2%	-1%	23*
CCOCCCNC(=O)C1CCN(Cc2ccc(OCc3ccccc3)c(OC)c2)CC1	95	-17%	5%	18*
Nc1ccc(-c2nc3ccc(-c4nc5ccccc5o4)cc3[nH]2)cc1	39	5%	-10%	28*
CCCCOC(=O)Nc1cccc(C(=O)OCC)c1	83*	-23%	3%	21*
O=C(COC(=O)c1cc2ccccc2oc1=O)c1cccc([N+](=O)[O-])c1	-6	1%	19%	4
O=C(NCc1ccco1)c1noc2c1CCCCC2	40*	-30%	-4%	33*
SMILES	Shiga inhibitor	NS1 function inh	SARS PLpro yeast	CHX counter
CCCCCCc1ccc(N2C[C@H](Cc3ccccc3)[C@@H](CC(=O)Nc3ccccc3)C2=O)cc1	44*	?	-1%	17*
CC(C)(C)OC(=O)N1CCN(C(=O)c2[nH]cnc2C(=O)Nc2ccc(Cl)cc2)CC1	·	·	3%	·
COc1ccc(N=C2S/C(=C\c3cc(C)n(C)c3C)C(=O)N2C)cc1	-13	?	-5%	-1
Cn1c(SCc2ccc(F)cc2)nnc1-c1cccs1	62	-47%	-2%	46*
Cc1ccc(C(=O)O)cc1NC(=O)c1ccc2c(c1)C(=O)N(c1ccc([N+](=O)[O-])cc1)C2=O	34	2%	-1%	-2
CCC(C)C(=O)N1CCc2cc(-c3csc(N)n3)ccc21 (stereo not given)	65*	-109%	-26%	52*
CCC(=O)Nc1ccc(-c2csc(C)n2)cc1	31	-12%	-24%	23*
CCOc1ccc(N(CC(=O)Nc2ccccc2Cl)S(C)(=O)=O)cc1	74*	-6%	5%	28*
O=C(COc1ccccc1Br)NCc1ccco1	45	-4%	-5%	19*
C/C(=N\NC(=O)c1cc(-c2ccc(C)s2)[nH]n1)c1ccco1	66*	10%	17%	39*
O=C(N/N=C/c1ccc(Br)s1)c1ccccn1	84*	-3%	-11%	48*
CSc1ccccc1NC(=O)CN(C)C(=O)Cc1c[nH]c2ccccc12	·	·	22%	·
O=C(O)c1c2c(nc3ccccc13)/C(=C/c1ccc(OC(F)F)cc1)CCC2	58*	-9%	0%	23*
